Activity calls are given as the source filed them.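 Rule for the calls, unless noted: active = inhibition of the reporter signal at or above 50%; inactive = inhibition below 50%.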
Key:
[1] = inhibitors of TNFa-induced NFkB p65 translocation, primary screen, imaging, HUVEC, MLSMR starter and 10KST1 sets (AID 438;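 active = inhibition above 20% together with a positive visual image hit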;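 note: compound added about 3h40 before a 20 min TNFalpha stimulation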;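 for inhibition: signal is the nuclear over cytoplasmic p65 intensity ratio per well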); conditions: HUVEC TNFa-induced p65 nuclear translocation; cell count: measured here: nuclei count (cytotoxicity indicator), at 2.08 µM unless noted; inhibition: at 2 µM, stronger effect = higher value unless noted
[2] = inhibitors of mutant huntingtin aggregation, primary screen, imaging, exon1htt(103Q)mCFP cells, high-content imaging (AID 483;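 active = visual image review flags a hit and inhibition of aggregation exceeds 20%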;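 note: compound exposure lasted 3 days before fixation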;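 for nuclei count: percent of the per-plate median nuclei count of sample wells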); conditions: exon1htt(103Q)mCFP cell line, aggregate imaging, at 2 µM; inhibition of aggregation: stronger effect = higher value; nuclei count: measured here: cell count, toxicity
[3] = inhibitors of E-selectin induction by TNFa, primary screen, imaging, HUVEC, immunofluorescence, MLSMR starter and 10KST1 sets (AID 487;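 active = visually confirmed hit in the image check and inhibition above 20%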;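 for inhibition: signal is fraction of cell area covered by stained E-selectin grains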;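 for nuclei count: 100% = median nuclei count of all wells on the same plate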); conditions: HUVEC TNFalpha-induced E-selectin immunofluorescence imaging, at 2 µM; inhibition: stronger effect = higher value; nuclei count: measured here: cell number, toxicity
[4] = target: Voltage-gated potassium channel subunit beta-2 (Rattus norvegicus) (UniProt P62483); test: KvBeta enzyme negative modulators, primary screen, biochemical, NADPH fluorescence (AID 622;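 active = fluorescence slope higher than the sample average by over 3 SD, cut at about -0.22 in these data, passing the limit was not always enough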;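 note: slope of raw intensity against log time taken from 70 to 1610 s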); conditions: recombinant KvBeta, 4-cyanobenzaldehyde reduction, at 10 µM, stronger effect = higher value
[5] = target: Voltage-gated potassium channel subunit beta-2 (Rattus norvegicus) (UniProt P62483); test: KvBeta positive modulators, primary screen, biochemical, NADPH fluorescence (AID 623;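 active = NADPH fluorescence slope more negative than the mean of all samples by about 3 SD, 99.7% confidence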;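 note: fluorescence intensity change per second fitted from 20 to 320 s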); conditions: Recombinant KvBeta, NADPH fluorescence decrease slope, 10 min; at 10 µM; stronger effect = lower value
[6] = target: Alpha-2C adrenergic receptor (Homo sapiens) (UniProt P18825); test: modulators of alpha2C/GIRK thallium flux, primary screen, cell-based, HEK293 alpha2C/GIRK1/2 (AID 624;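 active = fluorescence slope after compound addition differing from the mean of all screened samples at 99.7% confidence, in either direction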;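 note: slope of fluorescence ratio to pre-addition baseline per second over 15 to 24 s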); conditions: thallium flux BTC fluorescence, at 10 µM, actives lie on both sides
[7] = inhibitors of Sendai virus-induced IRF3 signaling, primary screen, TLR/RLR signaling modifier project, cell-based, Sendai virus stimulus, luciferase, 10K MLSCN set (AID 602276;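 active = inhibition at or above 50% at 10 µM; inactive = inhibition below 50%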;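 note: firefly luciferase from ISG56 promoter only with Renilla not read in this screen; 0% = Sendai virus plus DMSO and 100% = medium plus DMSO without virus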); conditions: HEK293 RL24 IRF3 luciferase reporter, at 10 µM, stronger effect = higher value
[8] = inhibitors of poly I:C-induced TLR3 signaling, primary screen, cell-based, poly I:C stimulus, luciferase, 10K MLSCN set (AID 602277); conditions: HEK293-TLR3 RL24 IRF3 luciferase reporter, at 10 µM, stronger effect = higher value
[9] = target: Muscarinic acetylcholine receptor M4 (Homo sapiens) (UniProt P08173); test: compounds altering M4/GIRK thallium flux, either direction, primary screen, M4 allosteric agonist project, cell-based, HEK293 M4/GIRK, BTC-AM (AID 625;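 active = fluorescence slope after compound addition differing from the mean of all tested samples at 99.7% confidence, mostly higher but some lower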;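 note: thallium influx through GIRK channels coupled to M4 in HEK293 cells with BTC-AM dye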); conditions: at 10 µM, actives lie on both sides
[10] = inhibitors of larval lipid processing in zebrafish, primary screen, whole organism, PED6 fluorescence, gall bladder and intestine (AID 686;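 active = a full or partial loss of lipid-probe fluorescence in the fish gall bladder, intestine or both, judged by eye; inactive = no fluorescence loss, or compound toxic to the fish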;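 note: larvae 5 to 7 days old with five fish per well; signal comes from phospholipase A2 cleavage of quenched PED6 carried via bile; overnight exposure to compound and PED6 before scoring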); conditions: Zebrafish larvae PED6 lipid processing, fluorescence scoring
[11] = inhibitors of Chlamydomonas gravitaxis, primary screen, whole organism, Chlamydomonas reinhardtii, WT vs cilia-less mutant, absorbance, 96-well (AID 463189;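 active = inhibition at or above 50% relative to wild type and mutant plate controls; inactive = inhibition below 50%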;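 note: 0% = wild type cc124 cells in DMSO and 100% = ciliumless bld1 mutant cells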); conditions: OD600 absorbance, 2 days, at 10 µM, stronger effect = higher value

Muscarinic acetylcholine receptor M4 (Homo sapiens), sequence (P08173 whole entry, looked up): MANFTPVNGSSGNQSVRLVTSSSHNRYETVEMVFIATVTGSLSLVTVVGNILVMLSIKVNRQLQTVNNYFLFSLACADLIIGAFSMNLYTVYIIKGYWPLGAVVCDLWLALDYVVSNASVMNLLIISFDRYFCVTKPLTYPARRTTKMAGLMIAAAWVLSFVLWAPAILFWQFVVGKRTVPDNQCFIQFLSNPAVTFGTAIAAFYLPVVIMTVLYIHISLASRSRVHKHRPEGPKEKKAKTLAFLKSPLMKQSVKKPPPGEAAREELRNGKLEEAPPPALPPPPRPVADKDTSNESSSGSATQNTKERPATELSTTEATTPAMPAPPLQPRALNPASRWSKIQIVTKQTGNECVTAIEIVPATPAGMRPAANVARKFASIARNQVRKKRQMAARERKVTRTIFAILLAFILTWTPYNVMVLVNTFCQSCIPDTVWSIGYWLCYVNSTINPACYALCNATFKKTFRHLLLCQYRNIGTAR
Alpha-2C adrenergic receptor (Homo sapiens), sequence (P18825 whole entry, looked up): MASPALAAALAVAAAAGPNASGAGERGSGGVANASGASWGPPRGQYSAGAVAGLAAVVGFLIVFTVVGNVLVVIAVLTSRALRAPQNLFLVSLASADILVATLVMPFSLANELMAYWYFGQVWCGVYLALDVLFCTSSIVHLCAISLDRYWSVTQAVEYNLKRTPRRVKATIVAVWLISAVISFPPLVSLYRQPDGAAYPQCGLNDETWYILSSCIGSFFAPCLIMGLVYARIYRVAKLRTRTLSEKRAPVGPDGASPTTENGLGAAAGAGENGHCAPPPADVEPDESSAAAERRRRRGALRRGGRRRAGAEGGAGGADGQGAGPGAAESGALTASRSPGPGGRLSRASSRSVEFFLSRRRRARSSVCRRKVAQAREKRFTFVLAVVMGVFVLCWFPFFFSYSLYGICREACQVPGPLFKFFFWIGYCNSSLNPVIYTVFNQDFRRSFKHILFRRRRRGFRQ
Voltage-gated potassium channel subunit beta-2 (Rattus norvegicus), sequence (P62483 whole entry, looked up): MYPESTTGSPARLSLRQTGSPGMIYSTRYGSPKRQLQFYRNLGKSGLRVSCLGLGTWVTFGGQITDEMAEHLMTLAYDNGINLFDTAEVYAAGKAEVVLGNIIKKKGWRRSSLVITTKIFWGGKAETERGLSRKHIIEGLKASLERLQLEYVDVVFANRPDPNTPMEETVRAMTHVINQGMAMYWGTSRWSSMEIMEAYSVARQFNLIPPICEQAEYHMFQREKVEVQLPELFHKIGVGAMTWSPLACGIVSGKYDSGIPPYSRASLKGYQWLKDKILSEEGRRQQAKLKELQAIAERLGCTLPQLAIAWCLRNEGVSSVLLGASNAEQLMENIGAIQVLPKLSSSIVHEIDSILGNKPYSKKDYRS

| SMILES | cell count [1] | inhibition [1] | inhibition of aggregation [2] | nuclei count [2] | inhibition [3] | nuclei count [3] | fluorescence slope [4] | NADPH fluorescence slope [5] | slope [6] | inhibition [7] | inhibition [8] | fluorescence slope [9] | outcome [10] | inhibition [11] |
| --- | --- | --- | --- | --- | --- | --- | --- | --- | --- | --- | --- | --- | --- | --- |
| Cc1cc(OCC(=O)O)c2c3c(c(=O)oc2c1)CCCC3 | 361 | 5.7% (inactive) | -15% (inactive) | 92.2% | -74% (inactive) | 87.1% | -0.117 (active) | -1.4e-05 (inactive) | 0.00624 (inactive) | -0.949% (inactive) | -5.67% (inactive) |  |  |  |
| CC1CCN2c3nc4ccccn4c(=O)c3CC3(C(=O)N(C)C(=O)N(C)C3=O)C2C1 (stereo not drawn) | 459 | -8.6% (inactive) | 11.4% (inactive) | 76.7% | -10% (inactive) | 95.1% | -0.523 (inactive) | -6.2e-05 (inactive) |  | 10.8% (inactive) | 16.3% (inactive) | 0.00473 (inactive) |  |  |
| Cc1cccc(-n2c(-c3ccco3)nc3ccccc3c2=O)n1 | 344 | -2.8% (inactive) | 3.4% (inactive) | 97.9% | 20.8% (inactive) | 83.8% | -0.368 (inactive) | 7.6e-06 (inactive) |  | -11.4% (inactive) | -10.7% (inactive) | 0.00556 (inactive) |  |  |
| COc1ccccc1N1CCN(Cc2cccc(OC)c2O)CC1 | 509 | -6% (inactive) | 23.5% (inactive) | 95.4% | -10% (inactive) | 85.8% | -0.58 (inactive) | -0.000104 (inactive) |  | 14.4% (inactive) | 12.6% (inactive) | 0.0035 (inactive) |  |  |
| Cc1ccc(S(=O)(=O)Cc2ccc(C(=O)N3CCC4(CC3)OCCO4)o2)cc1 | 602 | -6.9% (inactive) | 16.1% (inactive) | 113% | -17.6% (inactive) | 102% | -0.432 (inactive) | -0.000506 (inactive) |  | -7.38% (inactive) | -9.45% (inactive) | 0.00517 (inactive) |  |  |
| CCOC(=O)C1=C(N)OC(C)=C(C(=O)OCCOC)C12C(=O)Nc1ccccc12 (stereo not drawn) | 336 | 4.8% (inactive) | -0.2% (inactive) | 91.4% | -113% (inactive) | 97% | -0.454 (inactive) | -0.000189 (active) | 0.00493 (inactive) | 19.8% (inactive) | 32% (inactive) |  | inactive |  |
| CNP1(NC)=NC(C(F)(F)F)=NC(C(F)(F)F)=N1 | 338 | -24% (inactive) | 6.8% (inactive) | 112% | -0.4% (inactive) | 89.8% | -0.447 (inactive) | -3.2e-05 (inactive) | 0.00454 (inactive) | -2.73% (inactive) | 97.8% (active) |  | inactive |  |
| Cn1c(O)c(C=NCc2ccco2)c(=O)n(C)c1=O | 327 | -3.8% (inactive) | -8.5% (inactive) | 109% | -150% (inactive) | 118% | -0.557 (inactive) | 3.2e-06 (inactive) |  | 22.6% (inactive) | 14.6% (inactive) | 0.00416 (inactive) |  |  |
| O=C(O)Cn1cc(C(=O)c2ccccc2)c2ccccc21 | 389 | -3.3% (inactive) | 16.7% (inactive) | 89.2% | -22.1% (inactive) | 104% | -0.352 (inactive) | 1.2e-06 (inactive) | 0.00605 (inactive) | 9.27% (inactive) | 23% (inactive) |  | inactive |  |
| Cc1cc(N2C(=O)C3CCCN3C2c2cccc(Cl)c2)no1 (stereo not drawn) | 465 | -3.9% (inactive) | 8.2% (inactive) | 97.3% | 28.8% (inactive) | 91.4% | -0.543 (inactive) | -2.7e-05 (inactive) |  | 13.2% (inactive) | 22.3% (inactive) | 0.00553 (inactive) |  |  |
| CCOC(=O)c1cccc([P+](=O)O)c1 | 570 | 0% (inactive) | 1.9% (inactive) | 95.2% | -41.6% (inactive) | 106% | -0.582 (inactive) | -3.4e-05 (inactive) |  | -12.3% (inactive) | -3.34% (inactive) | 0.00773 (inactive) |  |  |
| O=C(CN1CCN(Cc2cccc(Cl)c2)C1=O)N1CCC2(CC1)OCCO2 | 363 | 1.1% (inactive) | 19.2% (inactive) | 73.9% | 26.2% (inactive) | 111% | -0.578 (inactive) | -1.5e-05 (inactive) |  | 4.07% (inactive) | 14% (inactive) | 0.00798 (inactive) |  |  |
| CC(=NCc1cccnc1)c1c(O)n(Cc2ccccc2)c(=O)[nH]c1=O | 421 | 1.2% (inactive) | -11.9% (inactive) | 120% | -174% (inactive) | 126% | -0.492 (inactive) | 0.000113 (inactive) |  | 9.01% (inactive) | 3.95% (inactive) | 0.0065 (inactive) |  |  |
| O=C(C1CCCN(S(=O)(=O)c2cccc3nsnc23)C1)N1CCC2(CC1)OCCO2 (stereo not drawn) | 815 | -0.7% (inactive) | 10.6% (inactive) | 96.6% | -154% (inactive) | 125% | -0.322 (inactive) | -2.9e-05 (inactive) |  | 16.9% (inactive) | 1.28% (inactive) | 0.00517 (inactive) |  |  |
| COc1ccc(-n2nc(C(F)(F)F)cc2-c2ccc(Cl)cc2)cc1 |  |  |  |  |  |  |  |  |  |  |  |  |  | -10.1% (inactive) |
| COC(=O)c1ccccc1-n1c(C)nc2ccccc2c1=O | 328 | -4.4% (inactive) | -24.8% (inactive) | 103% | -140% (inactive) | 115% | -0.605 (inactive) | 4.4e-06 (inactive) |  | -2.94% (inactive) | -2.38% (inactive) | 0.00587 (inactive) |  |  |
| CC1(C)CC(=O)C=C(NCCN2CCN(C(=O)Cc3ccc(Cl)cc3)CC2)C1 | 706 | -4.2% (inactive) | 3% (inactive) | 120% | -80.1% (inactive) | 109% | -0.463 (inactive) | -4.2e-05 (inactive) |  | 16.3% (inactive) | 9.81% (inactive) | 0.00475 (inactive) |  |  |
| NC(=O)CSP(=O)(c1ccccc1)c1ccccc1 | 427 | -3.5% (inactive) | 4.2% (inactive) | 110% | -31.5% (inactive) | 105% | -0.541 (inactive) | -3.8e-05 (inactive) |  | 6.33% (inactive) | 18.3% (inactive) | 0.00487 (inactive) |  |  |
| CC12CCCCC1=[N+]([O-])CN2O (stereo not drawn) | 725 | -10% (inactive) | -27.6% (inactive) | 99.9% | -15.8% (inactive) | 118% | -0.554 (inactive) | 1.5e-05 (inactive) |  | -0.121% (inactive) | 6.9% (inactive) | 0.0045 (inactive) |  |  |
| C[N+](C)(C)CCOC(=O)CBr |  |  |  |  |  |  |  |  |  |  |  |  |  | 0.371% (inactive) |
| O=C1C2CCCN2C(c2ccc(Cl)c(Cl)c2)N1c1ccccn1 (stereo not drawn) | 499 | -2.1% (inactive) | 0.2% (inactive) | 98.4% | 17.4% (inactive) | 101% | -0.552 (inactive) | -4e-05 (inactive) |  | 17.8% (inactive) | 12.7% (inactive) | 0.00578 (inactive) |  |  |
| O=C(Cc1ccccc1)OC(COCc1ccccc1)CN1CCOCC1 (stereo not drawn) | 314 | -7.8% (inactive) | -19.1% (inactive) | 77.8% | -56.9% (inactive) | 117% | -0.37 (inactive) | 2.9e-05 (inactive) |  | 2.92% (inactive) | 10.1% (inactive) | 0.00718 (inactive) |  |  |
| Nc1ccccc1C(=O)OC1CSC1 | 621 | -8.7% (inactive) | -13.4% (inactive) | 102% | -29.1% (inactive) | 93.5% | -0.559 (inactive) | -2.7e-06 (inactive) |  | 20.2% (inactive) | 15% (inactive) | 0.00479 (inactive) |  |  |
| CCCCn1c(O)c(C(C)=NCCc2ccccc2)c(=O)[nH]c1=O | 280 | -5.3% (inactive) | 16.4% (inactive) | 72.1% | -114% (inactive) | 187% | -0.454 (inactive) | -0.000351 (inactive) |  | 3.98% (inactive) | -8.74% (inactive) | 0.00293 (inactive) |  |  |
| OCC12COC3c4ccccc4C(OC1)N32 (stereo not drawn) | 478 | -7.1% (inactive) | -0.1% (inactive) | 109% | -7.2% (inactive) | 112% | -0.538 (inactive) | -4.5e-06 (inactive) |  | 5.14% (inactive) | 12.6% (inactive) | 0.00589 (inactive) |  |  |
| COc1ccc(CCNC(=O)c2c(N)n(CCN3CCOCC3)c3nc4ccccc4nc23)cc1 | 403 | 9.5% (inactive) | -9.7% (inactive) | 90.9% | -157% (inactive) | 115% | -0.454 (inactive) | -7.3e-05 (inactive) |  | -3.7% (inactive) | -28.7% (inactive) | 0.00515 (inactive) |  |  |
| COc1ccccc1OCCCn1cc(C(=O)c2ccco2)c2ccccc21 | 596 | -2.5% (inactive) | -12.2% (inactive) | 101% | -29.4% (inactive) | 111% | -0.309 (inactive) | -2.9e-06 (inactive) |  | -22.2% (inactive) | -81.2% (inactive) | 0.00746 (inactive) |  |  |
| Cn1c(=O)cc(SCC(=O)N2CCC3(CC2)OCCO3)c2ccc(Cl)cc21 | 442 | 0.9% (inactive) | 7.2% (inactive) | 84.4% | 22.8% (inactive) | 106% | -0.556 (inactive) | -3.6e-05 (inactive) |  | 32.3% (inactive) | 38.4% (inactive) | 0.00629 (inactive) |  |  |
| CCC(C)NC(=O)c1c(N)n(CC2CCCO2)c2nc3ccccc3nc12 (stereo not drawn) | 603 | -1.4% (inactive) | -0.7% (inactive) | 80.9% | -13.3% (inactive) | 128% | -0.058 (active) | 1.6e-05 (inactive) |  | 14.8% (inactive) | 17.6% (inactive) | 0.00598 (inactive) |  |  |
| Oc1ccc(C2NCc3ccccc3-n3cccc32)cc1Cl (stereo not drawn) | 668 | -13.6% (inactive) | 35.1% (inactive) | 127% | -48.5% (inactive) | 110% | -0.46 (inactive) | -3.3e-05 (inactive) |  | 4.87% (inactive) | 23.9% (inactive) | 0.00669 (inactive) |  |  |

From PubChem BioAssay
